# Results: ChEMBL document CHEMBL1961873, “Compounds: GSK PKIS; Assays: Nanosyn kinase panel” (2012)
# What was measured:
# [1] = molecular target: Sphingosine kinase 1 (Homo sapiens) (UniProt Q9NYA1); conditions: at 1 µM;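 further: mean SPHK1 inhibition value reported from the GSK PKIS kinase panel screen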
# [2] = molecular target: T1, Sphingosine kinase 2 (Homo sapiens) (UniProt Q9NRA0); conditions: at 0.1 µM
# T1 sequence (whole entry): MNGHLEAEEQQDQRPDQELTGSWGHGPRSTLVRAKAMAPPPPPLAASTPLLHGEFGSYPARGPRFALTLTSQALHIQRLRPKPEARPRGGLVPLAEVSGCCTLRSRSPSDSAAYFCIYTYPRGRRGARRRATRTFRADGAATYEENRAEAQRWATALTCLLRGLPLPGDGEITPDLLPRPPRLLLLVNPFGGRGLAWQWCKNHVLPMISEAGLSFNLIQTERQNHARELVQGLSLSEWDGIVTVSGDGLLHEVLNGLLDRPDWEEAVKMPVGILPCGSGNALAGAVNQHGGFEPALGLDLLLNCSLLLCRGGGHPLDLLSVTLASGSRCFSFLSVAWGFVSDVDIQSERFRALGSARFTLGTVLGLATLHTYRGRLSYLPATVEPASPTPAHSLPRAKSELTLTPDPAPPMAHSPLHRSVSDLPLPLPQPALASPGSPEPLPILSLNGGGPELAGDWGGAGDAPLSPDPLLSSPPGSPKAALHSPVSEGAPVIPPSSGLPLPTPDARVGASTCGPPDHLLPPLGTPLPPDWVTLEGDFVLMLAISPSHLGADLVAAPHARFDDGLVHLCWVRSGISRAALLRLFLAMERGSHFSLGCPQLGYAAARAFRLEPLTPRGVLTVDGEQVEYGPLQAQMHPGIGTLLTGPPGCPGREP
# [3] = molecular target: T1, Sphingosine kinase 2 (Homo sapiens); conditions: at 1 µM
# [4] = molecular target: Casein kinase II subunit alpha (Homo sapiens) (UniProt P68400); conditions: at 0.1 µM
# [5] = molecular target: Casein kinase II subunit alpha (Homo sapiens) (UniProt P68400); conditions: at 1 µM
# [6] = molecular target: T2, Inhibitor of nuclear factor kappa-B kinase subunit alpha (Homo sapiens) (UniProt O15111); conditions: at 0.1 µM
# T2 sequence (whole entry): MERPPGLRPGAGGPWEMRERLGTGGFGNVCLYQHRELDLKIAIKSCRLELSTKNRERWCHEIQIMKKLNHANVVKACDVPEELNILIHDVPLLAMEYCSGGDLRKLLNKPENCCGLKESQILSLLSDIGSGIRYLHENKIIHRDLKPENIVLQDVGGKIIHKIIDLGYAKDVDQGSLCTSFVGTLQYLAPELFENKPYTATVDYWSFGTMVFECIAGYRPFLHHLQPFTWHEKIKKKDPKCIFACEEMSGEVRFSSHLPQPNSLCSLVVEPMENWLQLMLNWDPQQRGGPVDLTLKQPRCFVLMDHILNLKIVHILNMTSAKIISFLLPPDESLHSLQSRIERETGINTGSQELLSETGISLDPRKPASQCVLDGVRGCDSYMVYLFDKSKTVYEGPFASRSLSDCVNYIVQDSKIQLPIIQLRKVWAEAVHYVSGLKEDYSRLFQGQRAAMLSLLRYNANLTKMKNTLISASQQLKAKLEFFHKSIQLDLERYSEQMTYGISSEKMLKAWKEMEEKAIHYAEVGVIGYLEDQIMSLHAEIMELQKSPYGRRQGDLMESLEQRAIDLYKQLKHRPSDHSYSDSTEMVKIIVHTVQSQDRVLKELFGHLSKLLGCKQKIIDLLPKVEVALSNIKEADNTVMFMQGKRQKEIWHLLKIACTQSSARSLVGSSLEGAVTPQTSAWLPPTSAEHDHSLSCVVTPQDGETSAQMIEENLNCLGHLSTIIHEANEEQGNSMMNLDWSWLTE
# [7] = molecular target: T2, Inhibitor of nuclear factor kappa-B kinase subunit alpha (Homo sapiens); conditions: at 1 µM
# [8] = molecular target: T3, Inhibitor of nuclear factor kappa-B kinase subunit beta (Homo sapiens) (UniProt O14920); conditions: at 0.1 µM
# T3 sequence (whole entry): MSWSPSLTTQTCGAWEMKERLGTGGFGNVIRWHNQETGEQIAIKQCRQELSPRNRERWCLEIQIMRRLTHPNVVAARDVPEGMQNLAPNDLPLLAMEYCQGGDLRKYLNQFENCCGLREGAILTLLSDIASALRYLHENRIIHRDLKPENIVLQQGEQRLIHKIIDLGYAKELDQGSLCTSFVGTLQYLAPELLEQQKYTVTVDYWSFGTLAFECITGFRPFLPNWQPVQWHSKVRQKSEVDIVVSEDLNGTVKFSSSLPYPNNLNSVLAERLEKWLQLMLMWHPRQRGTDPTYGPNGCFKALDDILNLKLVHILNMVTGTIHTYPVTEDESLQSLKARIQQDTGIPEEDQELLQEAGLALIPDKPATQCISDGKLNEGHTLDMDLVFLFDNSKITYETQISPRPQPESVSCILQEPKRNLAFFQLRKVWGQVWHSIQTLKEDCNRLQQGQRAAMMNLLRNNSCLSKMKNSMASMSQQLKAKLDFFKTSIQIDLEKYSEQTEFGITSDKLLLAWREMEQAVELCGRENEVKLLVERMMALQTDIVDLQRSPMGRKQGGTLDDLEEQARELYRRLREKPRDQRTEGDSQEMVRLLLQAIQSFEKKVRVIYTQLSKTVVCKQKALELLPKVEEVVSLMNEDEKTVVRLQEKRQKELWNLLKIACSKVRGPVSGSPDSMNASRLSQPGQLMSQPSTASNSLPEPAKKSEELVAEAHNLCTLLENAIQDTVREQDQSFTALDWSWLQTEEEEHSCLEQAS
# [9] = molecular target: T3, Inhibitor of nuclear factor kappa-B kinase subunit beta (Homo sapiens); conditions: at 1 µM
# [10] = molecular target: T4, Inhibitor of nuclear factor kappa-B kinase subunit epsilon (Homo sapiens) (UniProt Q14164); conditions: at 0.1 µM
# T4 sequence (whole entry): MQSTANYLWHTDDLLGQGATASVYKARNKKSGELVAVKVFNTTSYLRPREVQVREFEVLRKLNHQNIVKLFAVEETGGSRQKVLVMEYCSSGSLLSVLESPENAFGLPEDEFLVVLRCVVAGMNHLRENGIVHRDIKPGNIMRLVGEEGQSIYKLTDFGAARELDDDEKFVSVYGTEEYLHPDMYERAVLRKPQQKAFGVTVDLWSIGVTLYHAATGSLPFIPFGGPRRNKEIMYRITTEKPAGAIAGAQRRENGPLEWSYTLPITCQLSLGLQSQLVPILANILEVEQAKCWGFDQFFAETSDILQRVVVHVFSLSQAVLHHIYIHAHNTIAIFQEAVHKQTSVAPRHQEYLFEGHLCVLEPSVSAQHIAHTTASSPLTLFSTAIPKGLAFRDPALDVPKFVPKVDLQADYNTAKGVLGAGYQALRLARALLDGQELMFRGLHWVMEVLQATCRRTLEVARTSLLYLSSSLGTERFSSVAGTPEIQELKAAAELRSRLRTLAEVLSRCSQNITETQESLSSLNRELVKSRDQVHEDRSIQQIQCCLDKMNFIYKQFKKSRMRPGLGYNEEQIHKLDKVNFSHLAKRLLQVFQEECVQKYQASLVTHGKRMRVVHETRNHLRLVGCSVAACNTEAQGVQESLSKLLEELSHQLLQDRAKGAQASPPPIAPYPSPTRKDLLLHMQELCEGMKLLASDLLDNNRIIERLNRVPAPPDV
# [11] = molecular target: T4, Inhibitor of nuclear factor kappa-B kinase subunit epsilon (Homo sapiens); conditions: at 1 µM
# [12] = molecular target: T5, Serine/threonine-protein kinase Nek1 (Homo sapiens) (UniProt Q96PY6); conditions: at 0.1 µM
# T5 sequence (whole entry): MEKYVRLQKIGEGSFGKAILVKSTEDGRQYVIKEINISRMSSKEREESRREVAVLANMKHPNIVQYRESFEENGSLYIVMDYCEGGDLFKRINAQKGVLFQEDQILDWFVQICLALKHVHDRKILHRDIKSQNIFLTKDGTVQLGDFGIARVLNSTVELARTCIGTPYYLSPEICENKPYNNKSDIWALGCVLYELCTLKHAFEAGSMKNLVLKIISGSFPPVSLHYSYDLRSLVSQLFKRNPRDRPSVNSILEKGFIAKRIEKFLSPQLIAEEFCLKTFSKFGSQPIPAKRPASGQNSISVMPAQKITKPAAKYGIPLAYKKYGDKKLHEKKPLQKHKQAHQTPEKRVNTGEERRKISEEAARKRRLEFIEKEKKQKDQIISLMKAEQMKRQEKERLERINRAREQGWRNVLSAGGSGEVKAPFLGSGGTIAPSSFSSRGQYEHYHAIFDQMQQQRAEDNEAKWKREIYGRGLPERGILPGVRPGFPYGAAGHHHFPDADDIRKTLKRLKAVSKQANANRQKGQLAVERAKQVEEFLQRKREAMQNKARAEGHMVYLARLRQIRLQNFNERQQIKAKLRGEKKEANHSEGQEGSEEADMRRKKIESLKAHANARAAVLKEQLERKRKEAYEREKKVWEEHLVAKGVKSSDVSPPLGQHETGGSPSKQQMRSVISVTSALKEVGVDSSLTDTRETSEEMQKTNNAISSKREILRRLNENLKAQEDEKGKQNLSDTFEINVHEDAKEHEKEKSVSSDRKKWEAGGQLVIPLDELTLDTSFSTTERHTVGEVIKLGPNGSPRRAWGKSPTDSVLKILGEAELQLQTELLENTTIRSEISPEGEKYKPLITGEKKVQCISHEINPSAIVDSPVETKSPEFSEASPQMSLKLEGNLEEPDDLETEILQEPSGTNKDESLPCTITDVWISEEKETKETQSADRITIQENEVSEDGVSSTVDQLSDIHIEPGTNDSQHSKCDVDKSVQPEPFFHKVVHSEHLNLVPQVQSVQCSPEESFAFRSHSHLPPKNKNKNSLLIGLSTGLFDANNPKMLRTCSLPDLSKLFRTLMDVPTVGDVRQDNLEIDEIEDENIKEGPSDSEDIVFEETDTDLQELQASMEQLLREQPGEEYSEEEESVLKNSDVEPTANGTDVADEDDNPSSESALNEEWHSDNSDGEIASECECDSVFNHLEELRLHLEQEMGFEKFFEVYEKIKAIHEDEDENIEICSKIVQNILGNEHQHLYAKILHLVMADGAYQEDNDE
# [13] = molecular target: T5, Serine/threonine-protein kinase Nek1 (Homo sapiens); conditions: at 1 µM
# [14] = molecular target: T6, Serine/threonine-protein kinase Nek2 (Homo sapiens) (UniProt P51955); conditions: at 0.1 µM
# T6 sequence (whole entry): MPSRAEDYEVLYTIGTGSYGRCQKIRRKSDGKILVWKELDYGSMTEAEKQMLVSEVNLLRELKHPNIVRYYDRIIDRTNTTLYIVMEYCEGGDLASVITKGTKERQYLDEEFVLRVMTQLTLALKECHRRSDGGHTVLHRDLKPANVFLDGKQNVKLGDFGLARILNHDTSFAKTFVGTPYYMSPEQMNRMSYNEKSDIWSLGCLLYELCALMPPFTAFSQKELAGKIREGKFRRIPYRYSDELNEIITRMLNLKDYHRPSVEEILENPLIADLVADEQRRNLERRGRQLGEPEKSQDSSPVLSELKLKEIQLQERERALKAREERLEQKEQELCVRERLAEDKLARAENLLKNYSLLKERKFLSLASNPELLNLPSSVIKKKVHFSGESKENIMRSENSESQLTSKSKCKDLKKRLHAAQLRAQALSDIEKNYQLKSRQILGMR
# [15] = molecular target: T6, Serine/threonine-protein kinase Nek2 (Homo sapiens); conditions: at 1 µM
# [16] = molecular target: Serine/threonine-protein kinase Nek6 (Homo sapiens) (UniProt Q9HC98); conditions: at 0.1 µM
# [17] = molecular target: Serine/threonine-protein kinase Nek6 (Homo sapiens) (UniProt Q9HC98); conditions: at 1 µM
# [18] = molecular target: Serine/threonine-protein kinase Nek7 (Homo sapiens) (UniProt Q8TDX7); conditions: at 0.1 µM
# [19] = molecular target: Serine/threonine-protein kinase Nek7 (Homo sapiens) (UniProt Q8TDX7); conditions: at 1 µM
# [20] = molecular target: T7, Serine/threonine-protein kinase Nek9 (Homo sapiens) (UniProt Q8TD19); conditions: at 0.1 µM;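 further: reported value is the mean percent inhibition of NEK9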
# T7 sequence (whole entry): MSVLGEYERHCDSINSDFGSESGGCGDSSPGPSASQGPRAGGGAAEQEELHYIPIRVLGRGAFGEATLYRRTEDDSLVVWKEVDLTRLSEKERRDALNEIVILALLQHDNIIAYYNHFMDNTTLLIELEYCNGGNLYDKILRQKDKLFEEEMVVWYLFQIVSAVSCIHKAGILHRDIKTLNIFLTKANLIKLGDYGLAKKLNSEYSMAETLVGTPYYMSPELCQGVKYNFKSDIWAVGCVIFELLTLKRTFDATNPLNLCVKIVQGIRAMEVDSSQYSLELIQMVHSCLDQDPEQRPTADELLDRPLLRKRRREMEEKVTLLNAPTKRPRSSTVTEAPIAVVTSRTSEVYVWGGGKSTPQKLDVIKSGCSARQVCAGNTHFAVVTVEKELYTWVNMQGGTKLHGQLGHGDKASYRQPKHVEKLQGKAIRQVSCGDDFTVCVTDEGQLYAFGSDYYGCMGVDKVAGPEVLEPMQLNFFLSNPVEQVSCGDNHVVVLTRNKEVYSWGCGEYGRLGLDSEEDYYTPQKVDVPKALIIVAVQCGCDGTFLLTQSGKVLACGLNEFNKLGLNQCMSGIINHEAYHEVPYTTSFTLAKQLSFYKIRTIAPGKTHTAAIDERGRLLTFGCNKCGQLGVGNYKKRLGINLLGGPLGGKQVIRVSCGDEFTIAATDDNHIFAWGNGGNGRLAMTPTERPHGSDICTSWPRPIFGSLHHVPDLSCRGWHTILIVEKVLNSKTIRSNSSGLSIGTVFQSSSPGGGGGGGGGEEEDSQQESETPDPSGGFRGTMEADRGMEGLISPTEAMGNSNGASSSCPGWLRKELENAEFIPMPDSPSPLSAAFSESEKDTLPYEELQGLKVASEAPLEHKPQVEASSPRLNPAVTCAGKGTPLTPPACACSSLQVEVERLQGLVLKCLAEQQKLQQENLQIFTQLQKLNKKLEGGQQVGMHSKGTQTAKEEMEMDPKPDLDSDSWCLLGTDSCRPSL
# Sequence of Serine/threonine-protein kinase Nek6 (Homo sapiens) (Q9HC98 whole entry): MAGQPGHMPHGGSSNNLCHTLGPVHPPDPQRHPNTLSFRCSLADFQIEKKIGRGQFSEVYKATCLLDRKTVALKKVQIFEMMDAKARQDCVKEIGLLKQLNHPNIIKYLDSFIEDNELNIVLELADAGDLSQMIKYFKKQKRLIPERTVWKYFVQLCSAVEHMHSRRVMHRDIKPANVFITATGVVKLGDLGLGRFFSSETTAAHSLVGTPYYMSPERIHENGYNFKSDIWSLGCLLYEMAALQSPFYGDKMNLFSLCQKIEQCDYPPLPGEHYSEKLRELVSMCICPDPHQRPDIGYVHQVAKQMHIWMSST
# Sequence of Serine/threonine-protein kinase Nek7 (Homo sapiens) (Q8TDX7 whole entry, looked up): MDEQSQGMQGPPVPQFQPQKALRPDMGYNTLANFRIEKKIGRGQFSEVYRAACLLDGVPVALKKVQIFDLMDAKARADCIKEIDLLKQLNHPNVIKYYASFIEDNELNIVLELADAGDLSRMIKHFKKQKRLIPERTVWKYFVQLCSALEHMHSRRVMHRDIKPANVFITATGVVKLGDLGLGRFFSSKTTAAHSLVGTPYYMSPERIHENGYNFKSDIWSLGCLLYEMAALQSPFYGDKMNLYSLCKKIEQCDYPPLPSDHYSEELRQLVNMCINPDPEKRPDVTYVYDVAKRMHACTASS
# Sequence of Casein kinase II subunit alpha (Homo sapiens) (P68400 whole entry, looked up): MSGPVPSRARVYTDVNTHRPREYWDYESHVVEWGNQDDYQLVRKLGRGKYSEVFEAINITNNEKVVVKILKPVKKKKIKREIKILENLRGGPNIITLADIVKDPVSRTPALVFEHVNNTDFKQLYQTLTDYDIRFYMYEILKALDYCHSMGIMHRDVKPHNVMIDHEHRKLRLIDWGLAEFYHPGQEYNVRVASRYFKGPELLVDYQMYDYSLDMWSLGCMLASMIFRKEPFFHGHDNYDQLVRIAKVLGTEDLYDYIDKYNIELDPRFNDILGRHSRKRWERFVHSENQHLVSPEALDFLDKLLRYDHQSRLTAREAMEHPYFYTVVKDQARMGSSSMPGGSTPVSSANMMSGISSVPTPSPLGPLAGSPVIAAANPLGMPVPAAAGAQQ
# Sequence of Sphingosine kinase 1 (Homo sapiens) (Q9NYA1 whole entry): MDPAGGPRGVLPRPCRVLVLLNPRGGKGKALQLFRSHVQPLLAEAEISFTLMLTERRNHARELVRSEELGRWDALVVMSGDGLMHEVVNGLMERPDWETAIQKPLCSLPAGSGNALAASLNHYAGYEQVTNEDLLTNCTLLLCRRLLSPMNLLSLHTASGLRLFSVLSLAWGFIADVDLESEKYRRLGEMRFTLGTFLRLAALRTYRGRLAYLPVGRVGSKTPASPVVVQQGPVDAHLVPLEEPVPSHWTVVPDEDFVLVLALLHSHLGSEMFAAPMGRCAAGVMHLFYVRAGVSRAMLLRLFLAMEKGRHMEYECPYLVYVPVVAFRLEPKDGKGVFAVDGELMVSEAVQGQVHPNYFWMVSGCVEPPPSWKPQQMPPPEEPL
smiles,measurement,setting,value
NCc1ccc(-c2nc(-c3ccc(Cl)c(O)c3)c(-c3ccncc3)[nH]2)cc1,inhibition,[1],-0.71%
same,inhibition,[2],-0.06%
same,inhibition,[3],0%
same,inhibition,[4],0.86%
same,inhibition,[5],1.53%
same,inhibition,[6],3.45%
same,inhibition,[7],-3.91%
same,inhibition,[8],1.08%
same,inhibition,[9],0.02%
same,inhibition,[10],1.2%
same,inhibition,[11],-0.03%
same,inhibition,[12],0.3%
same,inhibition,[13],1.09%
same,inhibition,[14],-2.48%
same,inhibition,[15],0.73%
same,inhibition,[16],-0.93%
same,inhibition,[17],-1.57%
same,inhibition,[18],1.75%
same,inhibition,[19],1.7%
same,inhibition,[20],7.64%
